The target of the assay is Peptidyl-prolyl cis-trans isomerase NIMA-interacting 1 (Homo sapiens) (UniProt Q13526). Nature of the assay: qHTS Assay to Find Inhibitors of Pin1: Hit Validation. The conditions noted are these: Pin1 FP peptide displacement, HiFluor488 probe. The source says: The unique chemical properties of Pro allow for the adoption of two completely distinct amide bond conformations (cis and trans). Peptidyl-prolyl cis/trans isomerases (PPIases) are evolutionary conserved enzymes that catalyze cis/trans isomerization of peptidyl-prolyl peptide bonds. Distinct from all other PPIases such as cyclophilins and FK506-binding proteins (FKBPs), Pin1 binds a subset of phos.Ser/Thr-Pro-containing proteins using its protein-targeting WW domain and isomerizes only specific phos.Ser/Thr-Pro bonds, which cannot be effectively catalyzed by other known PPIases. […] The goal of this screen is to find small-molecule inhibitors of Pin1 using a fluorescence polarization competition assay. […]
Peptidyl-prolyl cis-trans isomerase NIMA-interacting 1 (Homo sapiens), sequence (Q13526 whole entry, looked up, the tested form may be a part): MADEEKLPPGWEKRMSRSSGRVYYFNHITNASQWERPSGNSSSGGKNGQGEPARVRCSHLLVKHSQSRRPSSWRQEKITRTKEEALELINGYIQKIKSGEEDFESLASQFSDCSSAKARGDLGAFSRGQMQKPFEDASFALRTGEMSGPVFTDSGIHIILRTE
Pin1 (0.6 uM) was dispensed into black, solid 1536-well plates at 2 uL/well in 10 mM HEPES (pH 7.5), 10 mM NaCl, 0.01% Tween20, 1 mM DTT, and 1% glycerol. […] The plates were measured on a ViewLux plate reader for fluorescence polarization signal using a 480/20 nM nm excitation filter and 540/25 nM nm S and P emission filters with a 20 second exposure. The %Activity was determined from the corrected fluorescence polarization values. […] Concentration-response curves were fitted to the signals arising from the resulting fluorescence polarization. […] Keywords: Peptidyl prolyl isomerase, Pin1, fluorescence polarization, MLSMR, MLPCN, NIH Roadmap, qHTS, NCGC
For orientation: qHTS replaces the single test concentration by a dilution series.

Results filed as inconclusive are left out. Active and inactive are the calls of the source. Calls come from the whole dose curve; as a rule, active = well fitted inhibition curve with a large enough effect; inconclusive = small, poorly fitted or top-dose-only effect; inactive = flat fitted curve, though single readings scatter.

`Cc1cc2c(C(C)C)c(O)c(O)c(C=O)c2c(O)c1-c1c(C)cc2c(C(C)C)c(O)c(O)c(C=O)c2c1O`: the Potency is 1690 nM (active).

Values taken from PubChem BioAssay AID624308 (National Center for Advancing Translational Sciences (NCATS), 2012).
